# The full data set covers some 8,800 targets. This sample favours those with a hit. About 0.5% of all pairs of compound and target were hits. Values without a mark were called inactive.
# Experiments:
# Test in all cases: log2 fold change, soluble protein after heating vs DMSO (PISA); higher = thermal stabilisation; K562 lysate, 10 uM; active = over 0.2 and 3.5 SD of the protein, either way, in both replicates (recomputed)
# [1] = compound: Cc1cn(-c2cc(NC(=O)c3ccc(C)c(Nc4nccc(-c5cccnc5)n4)c3)cc(C(F)(F)F)c2)cn1 [nilotinib]
# Method in brief: (§1)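 Quantification was by TMTpro 16plex LC-MS/MS with equalised channel sums, applied to the supernatant after 21,000xg for 90 min. Samples were crude K562 extract at 1 mg/mL protein in PBS pH 7.4 with 1 mM MgCl2, treated with 10 μM compound for 30 min, heated for 3 min across 48°C-58°C, pooled and brought to 0.5% NP-40 at 4°C. Values are log-two fold changes in thermal stability relative to solvent controls, from duplicates.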
# [2] = compound: Cc1nc(Nc2n[nH]c3c2CN(C(=O)N[C@H](CN(C)C)c2ccccc2)C3(C)C)c2sccc2n1
# Method in brief: as §1
# [3] = compound: Cc1nc(Nc2ncc(C(=O)Nc3c(C)cccc3Cl)s2)cc(N2CCN(CCO)CC2)n1 [dasatinib]
# Method in brief: as §1
# [4] = compound: Cc1ncc(-c2ccnc(Nc3ccc(S(C)(=O)=O)cc3)n2)n1C(C)C
# Method in brief: as §1
# [5] = compound: Cn1cc(-c2ccc3c(c2)CCN3C(=O)Cc2cccc(C(F)(F)F)c2)c2c(N)ncnc21
# Method in brief: as §1
# [6] = compound: Cn1cc(CNCC2CCN(c3ncc(C(=O)NO)cn3)CC2)c2ccccc21 [quisinostat]
# Method in brief: as §1
# [7] = compound: Cn1cncc1[C@@](N)(c1ccc(Cl)cc1)c1ccc2c(c1)c(-c1cccc(Cl)c1)cc(=O)n2C [tipifarnib]
# Method in brief: as §1
# [8] = compound: NC(=O)Nc1cc(-c2cccc(F)c2)sc1C(=O)N[C@H]1CCCNC1
# Method in brief: as §1
# [9] = compound: NC(=O)c1cnc(N[C@@H]2CCCC[C@@H]2N)nc1Nc1cccc(-n2nccn2)c1
# Method in brief: as §1
# [10] = compound: NC1(c2ccc(-c3nc4ccn5c(=O)[nH]nc5c4cc3-c3ccccc3)cc2)CCC1
# Method in brief: as §1
# Chain of UniProt O75843 (O75843 whole entry, looked up): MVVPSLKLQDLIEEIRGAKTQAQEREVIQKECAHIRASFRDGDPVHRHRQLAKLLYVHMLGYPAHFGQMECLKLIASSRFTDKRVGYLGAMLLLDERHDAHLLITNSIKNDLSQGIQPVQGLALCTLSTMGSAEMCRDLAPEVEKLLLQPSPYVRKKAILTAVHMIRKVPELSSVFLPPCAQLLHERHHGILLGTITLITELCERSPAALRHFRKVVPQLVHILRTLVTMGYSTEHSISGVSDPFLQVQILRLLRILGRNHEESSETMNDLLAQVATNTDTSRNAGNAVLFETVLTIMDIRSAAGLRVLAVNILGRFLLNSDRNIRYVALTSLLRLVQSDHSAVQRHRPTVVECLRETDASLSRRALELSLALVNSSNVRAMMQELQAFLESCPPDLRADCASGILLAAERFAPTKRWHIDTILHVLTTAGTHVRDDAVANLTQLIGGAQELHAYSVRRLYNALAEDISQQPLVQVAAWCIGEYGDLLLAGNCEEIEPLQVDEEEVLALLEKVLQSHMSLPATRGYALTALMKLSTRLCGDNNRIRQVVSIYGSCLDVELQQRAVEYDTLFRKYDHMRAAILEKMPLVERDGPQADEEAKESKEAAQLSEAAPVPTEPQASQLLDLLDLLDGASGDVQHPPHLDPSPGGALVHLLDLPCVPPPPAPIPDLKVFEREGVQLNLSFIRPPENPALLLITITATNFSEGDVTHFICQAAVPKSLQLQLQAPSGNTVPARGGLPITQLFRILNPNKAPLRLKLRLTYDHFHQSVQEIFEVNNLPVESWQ
# Chain of UniProt Q7L211 (Q7L211 whole entry, looked up): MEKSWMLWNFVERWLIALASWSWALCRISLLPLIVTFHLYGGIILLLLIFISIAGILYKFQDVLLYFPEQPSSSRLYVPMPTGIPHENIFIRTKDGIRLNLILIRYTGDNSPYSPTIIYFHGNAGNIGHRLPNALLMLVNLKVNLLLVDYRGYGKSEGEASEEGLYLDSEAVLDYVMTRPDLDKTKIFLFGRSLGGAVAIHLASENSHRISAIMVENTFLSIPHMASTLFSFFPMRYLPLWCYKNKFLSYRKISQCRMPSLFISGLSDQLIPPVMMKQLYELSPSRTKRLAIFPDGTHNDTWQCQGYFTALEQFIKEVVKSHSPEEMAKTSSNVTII
# Chain of UniProt P39687 (P39687 whole entry, looked up): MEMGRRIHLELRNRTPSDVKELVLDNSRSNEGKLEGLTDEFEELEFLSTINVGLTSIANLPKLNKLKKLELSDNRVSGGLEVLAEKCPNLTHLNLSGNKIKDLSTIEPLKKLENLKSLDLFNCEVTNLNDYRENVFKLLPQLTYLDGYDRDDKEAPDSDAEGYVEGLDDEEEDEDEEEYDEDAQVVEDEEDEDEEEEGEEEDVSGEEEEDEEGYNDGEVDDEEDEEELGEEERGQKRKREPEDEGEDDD
# Chain of UniProt Q9NWX5 (Q9NWX5 whole entry, looked up): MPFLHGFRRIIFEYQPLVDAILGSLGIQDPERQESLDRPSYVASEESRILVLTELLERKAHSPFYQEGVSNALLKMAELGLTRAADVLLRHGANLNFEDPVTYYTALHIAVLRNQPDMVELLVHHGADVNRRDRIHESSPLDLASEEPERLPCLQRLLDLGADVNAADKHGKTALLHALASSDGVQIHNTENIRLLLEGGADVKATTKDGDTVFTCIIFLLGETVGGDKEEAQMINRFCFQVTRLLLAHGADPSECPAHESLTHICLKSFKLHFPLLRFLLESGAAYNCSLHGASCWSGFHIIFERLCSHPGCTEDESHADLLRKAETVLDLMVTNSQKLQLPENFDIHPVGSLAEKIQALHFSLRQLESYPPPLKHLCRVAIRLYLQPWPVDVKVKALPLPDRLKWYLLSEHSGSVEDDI
# Chain of UniProt Q92974 (Q92974 whole entry, looked up): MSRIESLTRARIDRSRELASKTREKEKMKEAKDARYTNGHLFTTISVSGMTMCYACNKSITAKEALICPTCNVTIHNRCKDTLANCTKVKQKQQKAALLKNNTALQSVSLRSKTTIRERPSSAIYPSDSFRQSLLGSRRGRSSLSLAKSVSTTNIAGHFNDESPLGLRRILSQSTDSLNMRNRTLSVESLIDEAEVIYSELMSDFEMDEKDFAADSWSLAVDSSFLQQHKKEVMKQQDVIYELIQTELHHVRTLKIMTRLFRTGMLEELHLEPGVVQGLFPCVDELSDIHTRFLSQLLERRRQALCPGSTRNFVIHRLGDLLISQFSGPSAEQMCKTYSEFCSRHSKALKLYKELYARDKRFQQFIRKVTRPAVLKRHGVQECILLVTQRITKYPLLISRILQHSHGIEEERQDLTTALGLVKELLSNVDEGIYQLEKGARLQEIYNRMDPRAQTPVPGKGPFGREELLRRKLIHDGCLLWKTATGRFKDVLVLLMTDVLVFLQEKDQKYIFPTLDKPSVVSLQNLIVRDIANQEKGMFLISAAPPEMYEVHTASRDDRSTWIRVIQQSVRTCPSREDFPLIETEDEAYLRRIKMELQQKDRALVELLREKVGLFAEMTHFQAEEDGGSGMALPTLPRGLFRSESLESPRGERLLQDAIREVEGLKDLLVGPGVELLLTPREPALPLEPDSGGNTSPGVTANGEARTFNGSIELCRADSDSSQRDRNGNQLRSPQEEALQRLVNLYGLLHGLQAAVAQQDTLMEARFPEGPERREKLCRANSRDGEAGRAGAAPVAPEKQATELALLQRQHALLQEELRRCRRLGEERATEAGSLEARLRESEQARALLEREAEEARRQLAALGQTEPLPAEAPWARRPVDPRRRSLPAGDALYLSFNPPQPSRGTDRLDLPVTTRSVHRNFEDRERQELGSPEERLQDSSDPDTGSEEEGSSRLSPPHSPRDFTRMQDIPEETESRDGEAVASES
# Chain of UniProt Q12797 (Q12797 whole entry, looked up): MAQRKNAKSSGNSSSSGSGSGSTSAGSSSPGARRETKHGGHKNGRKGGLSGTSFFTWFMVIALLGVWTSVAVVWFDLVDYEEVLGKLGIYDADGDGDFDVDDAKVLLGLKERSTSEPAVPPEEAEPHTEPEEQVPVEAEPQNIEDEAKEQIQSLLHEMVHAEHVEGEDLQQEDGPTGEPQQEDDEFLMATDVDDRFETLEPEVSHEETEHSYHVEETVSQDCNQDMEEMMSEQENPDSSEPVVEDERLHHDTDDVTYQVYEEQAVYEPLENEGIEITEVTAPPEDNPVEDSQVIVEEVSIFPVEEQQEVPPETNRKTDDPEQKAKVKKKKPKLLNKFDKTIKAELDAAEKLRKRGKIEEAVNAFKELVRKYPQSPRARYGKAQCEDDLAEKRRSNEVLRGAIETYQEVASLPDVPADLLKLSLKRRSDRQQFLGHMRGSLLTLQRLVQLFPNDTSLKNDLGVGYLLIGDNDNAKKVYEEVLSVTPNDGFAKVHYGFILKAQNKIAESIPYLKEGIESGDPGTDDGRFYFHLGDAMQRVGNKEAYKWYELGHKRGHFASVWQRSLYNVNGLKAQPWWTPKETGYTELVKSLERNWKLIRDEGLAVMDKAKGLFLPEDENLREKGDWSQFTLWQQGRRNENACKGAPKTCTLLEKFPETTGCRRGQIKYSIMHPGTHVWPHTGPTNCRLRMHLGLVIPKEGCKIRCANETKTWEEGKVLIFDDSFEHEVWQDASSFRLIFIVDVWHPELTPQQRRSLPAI
# Chain of UniProt Q9NXW9 (Q9NXW9 whole entry, looked up): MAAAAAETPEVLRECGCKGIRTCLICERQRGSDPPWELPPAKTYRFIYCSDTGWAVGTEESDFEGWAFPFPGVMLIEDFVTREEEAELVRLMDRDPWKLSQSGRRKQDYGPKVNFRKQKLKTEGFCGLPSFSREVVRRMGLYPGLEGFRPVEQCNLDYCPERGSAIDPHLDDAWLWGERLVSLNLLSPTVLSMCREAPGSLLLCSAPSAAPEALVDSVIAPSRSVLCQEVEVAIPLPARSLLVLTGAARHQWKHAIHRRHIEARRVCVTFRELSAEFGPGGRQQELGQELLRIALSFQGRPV
# Chain of UniProt Q96GS6 (Q96GS6 whole entry, looked up): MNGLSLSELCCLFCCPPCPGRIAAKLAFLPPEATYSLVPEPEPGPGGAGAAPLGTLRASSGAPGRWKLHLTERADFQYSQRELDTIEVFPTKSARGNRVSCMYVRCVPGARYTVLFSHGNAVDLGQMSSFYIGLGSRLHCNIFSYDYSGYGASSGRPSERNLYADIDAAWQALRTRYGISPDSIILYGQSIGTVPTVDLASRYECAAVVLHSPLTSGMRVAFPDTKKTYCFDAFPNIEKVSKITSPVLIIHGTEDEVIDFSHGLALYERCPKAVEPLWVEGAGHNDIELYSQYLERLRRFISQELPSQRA
# Chain of UniProt P52895 (P52895 whole entry, looked up): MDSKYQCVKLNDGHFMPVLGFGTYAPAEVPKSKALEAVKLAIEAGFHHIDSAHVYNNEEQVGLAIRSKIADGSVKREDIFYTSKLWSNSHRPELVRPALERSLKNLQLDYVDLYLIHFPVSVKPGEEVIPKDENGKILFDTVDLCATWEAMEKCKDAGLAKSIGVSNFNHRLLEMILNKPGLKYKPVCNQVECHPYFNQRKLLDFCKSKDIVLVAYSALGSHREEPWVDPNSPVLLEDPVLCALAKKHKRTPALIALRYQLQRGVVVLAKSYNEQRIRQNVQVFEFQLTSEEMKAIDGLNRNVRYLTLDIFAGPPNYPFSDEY
# Chain of UniProt P07311 (P07311 whole entry, looked up): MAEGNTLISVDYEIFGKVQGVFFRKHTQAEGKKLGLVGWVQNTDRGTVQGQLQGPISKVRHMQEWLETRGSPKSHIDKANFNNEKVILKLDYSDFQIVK
# Chain of UniProt Q13155 (Q13155 whole entry, looked up): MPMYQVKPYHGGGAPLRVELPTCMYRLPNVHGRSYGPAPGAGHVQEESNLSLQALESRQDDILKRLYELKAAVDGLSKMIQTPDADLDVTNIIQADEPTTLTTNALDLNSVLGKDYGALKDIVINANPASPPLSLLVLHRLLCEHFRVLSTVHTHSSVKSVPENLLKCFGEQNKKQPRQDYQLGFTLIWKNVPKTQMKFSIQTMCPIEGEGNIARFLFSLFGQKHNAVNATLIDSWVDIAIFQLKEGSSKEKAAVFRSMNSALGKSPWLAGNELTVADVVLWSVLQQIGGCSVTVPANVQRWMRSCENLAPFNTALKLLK
Target,log2 fold change [1],log2 fold change [2],log2 fold change [3],log2 fold change [4],log2 fold change [5],log2 fold change [6],log2 fold change [7],log2 fold change [8],log2 fold change [9],log2 fold change [10]
AKR1C3 (UniProt P42330),-0.007,0.046,0.209,-0.079,-0.038,-0.055,0.04,0.036,-0.059,-0.013
ACYP1 (UniProt P07311),-0.014,0.019,0.022,-0.028,0.014,0.024,0.019,-0.029,-0.013,0.039
ANP32A (UniProt P39687),-0.003,0.03,0.125,-0.011,-0.039,-0.006,0.002,-0.097,0.012,-0.359 (active)
AKR1C2 (UniProt P52895),0.02,-0.031,-0.006,-0.009,-0.045,-0.043,0,0.019,-0.039,-0.034
ASCC2 (UniProt Q9H1I8),-0.005,-0.029,-0.01,-0.018,0.026,-0.06,0.082,0.035,0.038,-0.023
ASPH (UniProt Q12797),-0.033,-0.025,0.089,0.011,-0.019,-0.02,0.004,-0.005,-0.009,-0.013
ACTBL2 (UniProt Q562R1),0.32,-0.036,-0.075,0.139,-0.067,0.184,0.087,-0.03,-0.008,0.006
ADRM1 (UniProt Q16186),0.002,-0.006,-0.063,0.015,-0.003,-0.102,-0.017,0.011,0.008,-0.003
ABHD13 (UniProt Q7L211),0.152,-0.186,-0.177,-0.069,0.21,0.121,-0.233,-0.029,0.037,
ACADS (UniProt P16219),0.278 (active),-0.04,-0.002,-0.025,0.033,-0.009,-0.018,0.032,0.01,0.017
AIMP1 isoform 2 (UniProt Q12904),-0.013,-0.016,-0.076,0.019,0.023,0.01,0.013,0.044,-0.011,0.001
ALKBH4 (UniProt Q9NXW9),-0.053,-0.05,-0.028,-0.008,0.007,-0.01,0.023,0.023,-0.013,0.047
ANKRD52 (UniProt Q8NB46),0.041,0.003,-0.048,-0.026,-0.045,-0.037,-0.017,0.005,-0.056,-0.028
ANLN (UniProt Q9NQW6),-0.023,0.047,-0.009,-0.018,0.04,-0.072,-0.041,0.006,-0.013,0.015
AIMP2 (UniProt Q13155),0.015,-0.015,-0.048,-0.002,-0.007,-0.009,-0.003,0.045,-0.012,-0.007
AP1G2 (UniProt O75843),-0.013,-0.046,-0.081,-0.019,0.048,-0.006,0.063,0.005,-0.012,-0.125
AFF4 (UniProt Q9UHB7),-0.039,-0.068,0.005,0.012,0.023,0.02,0.065,0.032,-0.026,0.022
ANXA11 (UniProt P50995),0.014,-0.017,-0.033,-0.029,0.016,0.005,-0.011,-0.002,0.009,0.028
ARAP1 (UniProt Q96P48),-0.009,-0.029,-0.036,-0.032,0.013,-0.072,-0.041,0.029,0.006,0.003
ACACB (UniProt O00763),-0.001,-0.042,-0.021,-0.052,0.05,-0.061,0.048,0.062,-0.001,-0.018
ACIN1 (UniProt E7EQT4),0.033,-0.032,0.043,0.006,0.195,-0.087,-0.021,-0.072,0.041,-0.039
ACAA1 (UniProt P09110),0.035,-0.019,0.014,-0.007,-0.027,-0.026,0.011,-0.001,-0.016,0.009
ALG13 (UniProt Q9NP73),0.089,-0.012,-0.044,0.218,0,-0.067,-0.036,-0.004,0.028,-0.009
ACTG1 (UniProt I3L4N8),-0.068,0.104,0.055,-0.045,-0.171,0.032,0.11,-0.053,-0.033,-0.114
ABHD17A isoform 2 (UniProt Q96GS6),0.062,0.038,-0.141,0.096,0.017,-0.09,0.097,-0.007,0.008,0.007
ASB6 (UniProt Q9NWX5),-0.024,0.01,0.01,0.029,-0.025,-0.002,0.041,-0.01,0.016,0.08
AKAP8 (UniProt O43823),-0.3 (active),0.039,0.01,-0.001,0.006,-0.075,0.025,0.084,0.022,0.059
ACOX1 isoform 2 (UniProt Q15067),0.104,0.005,0.065,-0.011,0.019,0,-0.042,-0.018,-0.039,0
ARHGEF2 (UniProt Q92974),0.014,-0.01,-0.01,-0.025,0.013,-0.048,-0.04,0.006,-0.008,0.013

# Source: the supplement of paper PMC10849652
